From PubChem BioAssay (NCI) come the findings set out here.

Common to all, as to assay: NCI-60 one-dose screen, 48 h (100 = growth as untreated, 0 = no growth, -100 = all killed)
Holding throughout (details): 10 µM unless noted

Experiment [1] concerns NCI-H23 lung.
The subject of experiment [2] is NCI-H226 lung.
The subject of experiment [3] is NCI-H322M lung.
Experiment [4] relates to HOP-62 NSCLC.
Experiment [5] deals with NCI-H460 lung.
The subject of experiment [6] is HOP-92 NSCLC.
Experiment [7] has as its system NCI-H522 lung.
Experiment [8] deals with A549/ATCC NSCLC.
Experiment [9] concerns 786-0 renal.
Experiment [10] relates to COLO 205 colon.
For experiment [11], the system named is DU-145 prostate.
The test system of experiment [12] is MALME-3M melanoma.
Experiment [13] concerns MDA-MB-231 breast.
Experiment [14] deals with RXF 393 renal.
The test system of experiment [15] is SF-268 CNS.
The subject of experiment [16] is SF-295 CNS.
Experiment [17] relates to SF-539 CNS.
Experiment [18] has as its system UACC-257 melanoma.
Experiment [19] has as its system M14 melanoma.

Compounds without any hit were thinned out: in the full panel of roughly 83,000, 20% have a hit.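 Negative percent growth values reflect cell death: -40 means 40% of the cells present at the start died, and -100 means all died.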 Values without a mark were called inactive. Activity calls are given as the source filed them. Rule for the calls: active = growth percent below 10; inactive = the rest.

Turning to `N#C/C(=C\c1cccc(C#N)c1)c1ccccc1`, the growth was 101% in experiment [1]; 105% in [2]; 104% in [3]; 92.9% in [4]; 104% in experiment [5]; 120% in experiment [6]. The growth in experiment [7] was 95.6%; in [8], 88.8%; in experiment [9], 105%; in experiment [10], 104%; in experiment [11], 101%; in experiment [12] it was 98.9%. Moreover, the growth is 102% in [13]; 108% in experiment [14]; 99% in [15]; 99.5% in [16]; 99.4% in experiment [17]; 99.2% in [18]. In experiment [19], the growth was 104%.

In the case of `COc1cc(NCCCCCNC(C)(C)C)c2ncccc2c1`, the growth is 93.1% in experiment [1]; 86.5% in experiment [2]; 93.3% in [3]; 92.7% in [4]; 111% in experiment [5]; 79.4% in [6]. Moreover, the growth in experiment [7] was 67.8%; in [8], 88.1%; in experiment [9], 95.6%; in [10] it was 110%; in experiment [11], 112%; in experiment [12], 107%. Further, the growth in [13] is 89.8%; in experiment [14] it was 97.4%; in [15] it was 105%; in [16], 77.5%; in [17], 99.7%; in experiment [18] it was 133%. Further, the growth in experiment [19] was 104%.

On to `COc1ccc(/C=C/c2nc(Nc3ccc(S(=O)(=O)Nc4nc(C)cc(C)n4)cc3)c3ccccc3n2)cc1`, for which the growth in experiment [1] was 78.1%; in experiment [2], 68.9%; in experiment [3] it was 29%; in experiment [4], 75.6%; in [5], 63%; in [6] it was 66.4%. The growth was 68.5% in experiment [7]; 42.2% in experiment [8]; 78.8% in experiment [9]; 59.8% in experiment [10]; 71.3% in [11]; 89.6% in [12]. Further, the growth in [13] was 61.3%; in experiment [14], 94.3%; in experiment [15], 75.3%; in experiment [16] it was 63.8%; in experiment [17] it was 96.8%; in [18], 78.6%. Besides, in experiment [19], the growth was 47.1%.

With `CCOc1ccc(Nc2nc(-c3ccc4c(c3)NC(=O)CO4)cs2)cc1`, the growth in experiment [1] is 45.7%; in experiment [2], 46.9%; in [3], 84.8%; in [4], 95.9%; in [5], 40.7%; in experiment [6] it was 87.3%. Besides, the growth in experiment [7] was 14.6%; in experiment [8], 71.7%; in [9] it was 71.1%; in experiment [10] it was 88.5%; in [11], 77.2%; in experiment [12], 69.7%. Besides, the growth in experiment [13] was 58%; in experiment [14] it was 87.3%; in [15] it was 87.1%; in experiment [16], 158%; in experiment [17], 78.2%; in [18], 33%. In addition, the growth in experiment [19] was 68.2%.

With `COc1ccc(-c2nc3sccn3c2/C=C/C(=O)c2ccc3c(c2)OCO3)cc1`, the growth was 99.7% in [1]; 84.7% in experiment [2]; 88.5% in [3]; 97.5% in [4]; 108% in [5]; 82.8% in experiment [6]. The growth in [7] was 57.8%; in experiment [8] it was 95%; in experiment [9] it was 96.8%; in experiment [10], 211%; in experiment [11] it was 113%; in experiment [12], 84.6%. Further, the growth is 76.3% in [13]; 117% in experiment [14]; 100% in [15]; 97.1% in experiment [16]; 84.6% in [17]; 95.8% in experiment [18]. In addition, in experiment [19], the growth was 103%.

Take `O=C(/C(=C\c1ccc([N+](=O)[O-])cc1)S(=O)Cc1ccc(F)cc1)c1ccc(F)cc1` (stereo not drawn): the growth is 46.7% in [1]; 77.9% in [2]; 79.9% in experiment [3]; 38.1% in [4]; 30.9% in experiment [5]; 65.2% in experiment [6]. Besides, the growth in [7] was -22.1% (active); in experiment [8] it was 79.9%; in [9], -43.9% (active); in [10] it was 8.65% (active); in experiment [11], 33.1%; in experiment [12] it was 18.5%. Further, the growth in experiment [13] was 12.8%; in experiment [14] it was -67.8% (active); in experiment [15], 31.5%; in [16] it was 77.6%; in [17] it was 39.4%; in experiment [18] it was 93.2%. Further, in experiment [19], the growth is 38%.

Take `Cn1cc(-c2csc(-c3c[nH]c4ccccc34)n2)c2ccnc(Cl)c21`: the growth in [1] is 86.9%; in [2], 60.5%; in experiment [3], 88.9%; in experiment [4], 119%; in experiment [5] it was 74.2%; in experiment [6] it was 64%. Further, the growth in [7] is 52.5%; in [8] it was 59%; in experiment [9], 59.1%; in experiment [10], 46.7%; in experiment [11] it was 47.2%; in [12], 139%. For the same compound, the growth in [13] was 70.1%; in [14] it was 43.5%; in experiment [15], 102%; in experiment [16] it was 93.2%; in experiment [17], 56.2%; in experiment [18], 32.2%. For the same compound, the growth in experiment [19] is 43.3%.
